Assay outcomes as filed in PubChem.
HEK293 tox = qHTS of GLP-1 Receptor Inverse Agonists: Cytotox Screen; HEK293 cAMP-luciferase reporter cells, luminescence, 24 h; Potency, µM (series often up to 38.3 µM), inactives show at the top dose activity change, negative = inhibition, usual class: inhibitors; AID 624418, 2012; actives 0.13% (n = 410,000);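 also: loss of luciferase light is scored as toxicity; % is scaled to controls: 0 for no effect and ±100 for the full control effect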
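A 23 nL compound transfer followed 12 hours of cell culture at 37 deg C; exposure then lasted 24 hr. Luciferase assay detection reagent was dispensed and plates read for luminescence after a 12 min room-temperature wait.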
GLP-1R inv ag = qHTS of GLP-1 Receptor Inverse Agonists (Inhibition Mode); Glucagon-like peptide 1 receptor (Homo sapiens), P43220; HEK293 GLP-1R CRE-luciferase, luminescence, 24 h; GLP-1R form is constitutively active; Potency, µM (highest dose often 38.3 µM), without a hit: at the highest dose activity change, negative = inhibition, usual class: inhibitors; actives 1.6% (n = 410,000); also: % is scaled to controls: 0 for no effect and ±100 for the full control effect; nearly all actives have a fitted effect of over 55% in size
Target sequence (P43220 whole entry, looked up): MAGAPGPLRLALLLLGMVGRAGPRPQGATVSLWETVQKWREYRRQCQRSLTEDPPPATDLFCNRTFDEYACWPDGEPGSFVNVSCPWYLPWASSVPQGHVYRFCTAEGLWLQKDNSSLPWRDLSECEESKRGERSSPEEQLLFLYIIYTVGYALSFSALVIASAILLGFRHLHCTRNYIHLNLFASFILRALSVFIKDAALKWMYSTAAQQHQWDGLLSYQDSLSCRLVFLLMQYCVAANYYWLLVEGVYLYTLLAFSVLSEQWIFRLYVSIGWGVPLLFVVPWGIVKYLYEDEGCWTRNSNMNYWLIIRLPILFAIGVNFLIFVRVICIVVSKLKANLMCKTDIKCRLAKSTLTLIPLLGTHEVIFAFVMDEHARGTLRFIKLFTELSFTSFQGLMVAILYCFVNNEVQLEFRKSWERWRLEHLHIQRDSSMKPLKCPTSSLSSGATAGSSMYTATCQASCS
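qHTS in 1536-well format: reporter HEK293 cells expressing constitutive GLP-1R activity in DMEM + 10% Nu serum, 24 hr with compounds at 37 deg C, luminescence read after 12 min with detection reagent.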
GLP-1R agonist = qHTS of GLP-1 Receptor Agonists. Glucagon-like peptide 1 receptor (Homo sapiens), P43220. HEK293 GLP-1R CRE-luciferase, luminescence, 4-6 h; cells express a hypersensitive GLP-1R form. Potency, µM (series often up to 45.6 µM), inactives show at the top dose activation, most hits filed as activators. actives 0.007% (n = 380,000). AID 624172, 2012; also: % of control where 0% means no effect
Active calls of the source: *; u = inconclusive; x = no result given; [ ] = dose if it differs, or a comment. Hits are enriched below; roughly 1.7% of the tested compounds scored in any of these assays. Calls follow the shape of the dose curve; as a rule, active = well fitted curve in the direction sought with a large enough effect; inconclusive = small, poorly fitted or top-dose-only effect, or another doubt; inactive = no such curve, though single readings can be large; an effect the other way counts as inactive or inconclusive. Potency is read from the fitted curve at half-maximal effect.

SMILES | HEK293 tox | GLP-1R inv ag | GLP-1R agonist
CCOc1c(Cl)cc(CNCCc2c[nH]c3ccccc23)cc1OC | u | u | 9%
COc1ccc(CNCC(=O)N2CCC3(CC2)OCCO3)cc1 | -3% | 3% | 3%
COc1ccc(Cn2c(O)c(/C=N/NC(=O)c3ccncc3)c(=O)[nH]c2=O)cc1 | 23% | -10% | 0%
COc1cc(N=Nc2cccc(S(N)(=O)=O)c2)c2ccccc2c1N | u | u | 9%
O=Cc1cn(Cc2cccc([N+](=O)[O-])c2)c2ccccc12 | -39% | u | -5%
O=C(N/N=C/c1ccncc1)c1ccccc1OCc1ccc(Br)cc1 | u | u | 12%
O=c1[nH]c(=S)n(CCC2=CCCCC2)c(O)c1/C=N/Nc1ccccc1 | -23% | 4.5µM* | -3%
Cc1nc2cc(-c3cccc(F)c3)nn2c(C)c1CCC(=O)N1CCC2(CC1)OCCO2 | -2% | 25% | -3%
N#Cc1ccccc1Cn1cc(/C=C/[N+](=O)[O-])c2ccccc21 | u | u | -7%
O=C(NCc1ccc(Cl)cc1)C1CCN(C(=O)c2cnn(-c3ccccc3)c2-n2cccc2)CC1 | -6% | u | x
CCc1cc(OC)c(CC(C)N)cc1OC (stereo not given) | x | x | 7%[96 µM]
O=C1[O][Sb-]23[O]C(=O)C([O]2)C2[O][Sb-]4([O]C(=O)C([O]4)C1[O]3)[O]C2=O | x | x | 2%
Cc1ccc(S(=O)(=O)NCCC(=O)Nc2ccc(Cl)cc2C(=O)c2ccccc2)cc1 | 11% | 11µM* | 8%
CCCCNC(=S)Nc1ccc(C(F)(F)F)cc1 | u | u | -1%
Cc1ccccc1CN1CCCC(C(=O)Nc2ccc(-c3ccn[nH]3)cc2)C1 (stereo not given) | u | u | 1%
N#CC(C#N)=NNc1ccc([N+](=O)[O-])cc1 | u | 2.2µM* | -10%
O=C(c1[nH]c(C(F)(F)F)nc1-c1ccccc1)N1CCc2c([nH]c3ccccc23)C1 | u | u | -2%
O=P(Nc1cccc(F)c1)(Oc1ccccc1F)Oc1ccccc1F | -18% | 11µM* | 11%
O=C(Nc1ccc(Br)cc1)c1ccc(F)c(S(=O)(=O)N2CCCc3ccccc32)c1 | -10% | 3.2µM* | x
COc1ccc(C)cc1NC(=O)CCS(=O)(=O)c1ccc2c(c1)oc(=O)n2C | u | 17% | -4%
Cc1ccc(N2C(=O)c3[nH]nc(-c4ccc(Cl)cc4)c3C2c2ccc(F)cc2)cc1 (stereo not given) | u | u | -6%
CCCCCN1C(=O)c2ccccc2[C@@]2(C(=O)OCC)Cc3cc(OC)ccc3[C@@H]12 | u | 8.9µM* | -13%
O=C1Nc2cccnc2N(C(=O)CCl)c2ccccc21 | u | u | -3%
COc1ccc(CN(CCc2c[nH]c3ccccc23)Cc2ccc(OC)cc2)cc1 | u | 10µM* | -5%
Cc1ccc(-c2n[nH]c3c2C(c2cccs2)N(c2ccc(Cl)cc2)C3=O)cc1 (stereo not given) | u | 7.9µM* | -13%
SMILES | HEK293 tox | GLP-1R inv ag | GLP-1R agonist
O=C(NCCc1ccccc1)c1ccc(CSc2nc3cccnc3n2Cc2ccc(F)cc2)cc1 | -7% | u | x
Nc1ccc2c(c1)C(=O)C(=O)c1ccccc1-2 | 3.5µM* | u | -33%
CCOc1ccccc1N1CCN(C(=O)c2ccc3c(c2)OCO3)CC1 | u | u | 5%
Cc1ccsc1C(=O)C1CCCN(Cc2ccc(-n3cccn3)cc2)C1 (stereo not given) | -14% | 10µM* | 6%
COc1cc(C2c3cc4c(cc3C(OC3OC5COC(c6cccs6)OC5C(O)C3O)C3COC(=O)C23)OCO4)cc(OC)c1O (stereo not given) | u | u | -3%
Cc1cccc(N2CCN(C(=O)CCNS(=O)(=O)c3ccc4c(c3)oc(=O)n4C)CC2)c1C | -5% | u | -6%
C[C@]12CCC3C(CCC4=C(Cl)C(=O)CC[C@@]43C)C1CCC2O (stereo not given in full) | x | x | 21%
CCC(=O)c1cn(Cc2ccc(C#N)cc2)c2ccccc12 | 2% | u | 9%
COc1ccc(CNS(=O)(=O)c2cc3c(cc2C)N(C)CCO3)cc1 | 12% | 7.9µM* | 7%
